From PubChem BioAssay (NCATS)
Inconclusive results are not listed. Values without a mark were called inactive. The source made the active and inactive calls. Calls follow the shape of the dose curve; as a rule, active = well fitted cell-killing curve with a large enough effect; inconclusive = small, poorly fitted or top-dose-only effect; inactive = flat fitted curve, though single readings scatter. Peptide text beside a SMILES is read from it. * marks the point of attachment. Hexanoyl = CCCCCC(=O)*

Assay: J3T Cancer Cell Toxicity qHTS against the NCATS CANVASS Library (AID 1347371);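 as to activity change, negative = cytotoxicity: J3T is a canine glioma cancer cell line seeded at 500 cells per well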
Settings: J3T dog glioma viability, ATP luminescence, 72 h; series mostly up to 46.1 µM; activity change, negative = cytotoxicity: at the top concentration
Outline: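 Cells plated at 500 per well, compounds pin-transferred, plates incubated 72 hr at 37C, then CellTiterGlo added and luminescence read to measure ATP content.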
% is scaled to controls: 0 for no effect and ±100 for the full control effect; potency is read from the fitted curve at half-maximal effect.

Structure (SMILES) | activity change, negative = cytotoxicity | outcome | Potency
CC(=O)N[C@H](C)c1nc(/C=C/C=C/C(=O)CC2CC(=O)CC[C@]2(C)O)cs1 (some centres undefined) | -0.511% |  | 
CN1C(=O)C(=O)N2C(=C[C@]3(c4c[nH]c5ccccc45)c4ccccc4N[C@H]23)C1=O | 1.28% |  | 
CN1CC[C@]23c4ccccc4N[C@H]1[C@]21CCN(C)[C@H]3Nc2ccccc21 | -3.16% |  | 
C/C=C1/C2=CCCN3C(=O)O[C@H]([C@H]1O)[C@H]23 | -18.7% |  | 
O=C1CC(c2ccc(O)cc2)Oc2ccccc21 (centres undefined) | -21.9% |  | 
COc1c(O)cc(O)c2c(=O)cc(-c3ccccc3)oc12 | 4.23% |  | 
COC1C(C)OC(OCC23C[C@@H]4[C@H](C)CC[C@H]4C4(C=O)CC2C=C(C(C)C)C34C(=O)O)[C@@H](O)[C@H]1O (some centres undefined) | -8.77% |  | 
CN1CC[C@@]2([C@@]34CCN(C)[C@@H]3Nc3ccccc34)c3ccccc3N[C@@H]12 | -6.54% |  | 
COc1ccc(-c2oc3cc(OC)cc(OC)c3c(=O)c2O)cc1 | -7.4% |  | 
Cc1cc(O)cc2c1C(=O)c1c(O)cc(O)cc1C2=O |  | inactive | 
C=C(Cl)[C@](Cl)(CBr)CC[C@@H](Br)C(C)(C)Cl |  |  | 4.18 µM (active)
C=C(C)C(=O)O[C@H]1C[C@@]2(C)OC(=CC2=O)/C(C)=C\[C@H]2OC(=O)C(=C)[C@H]12 |  |  | 1.66 µM (active)
C=C[C@]1(C)CC[C@@H]([C@H](C)C(=O)CC=C(C)C)O1 | -4.69% |  | 
CC[C@@H]1C[C@@]2(CC)OC(=O)[C@@]3(CC)[C@H](CC)[C@@H]1[C@@H]23 | 2.49% |  | 
[C-]#[N+][C@@]12C(=O)[C@@H]3[C@@H](O[C@@]4(C(=O)N(C)c5cccc1c54)C3(C)C)C(=O)[C@@]2(C)C=C | 4.43% |  | 
COC(=O)c1cccc2oc(-c3cccc4oc(-c5c(C)cccc5O)nc34)nc12 | -4.93% |  | 
C[C@@]12CCC[C@@](C)(C(=O)OP(=O)(O)OC[C@H]3O[C@@H](n4cnc5c(N)ncnc54)[C@H](O)[C@@H]3O)[C@H]1C[C@@H](O)[C@@]13C[C@@H](CC[C@@H]21)[C@](C)(O)C3 |  |  | 16.6 µM (active)
CCC(C)=C1OC(=O)[C@H](C)[C@H](O)[C@H](Cc2cccnc2)NC(=O)C(NC(=O)c2ncccc2O)C(C)OC1=O (some centres undefined) | -0.922% |  | 
C[C@@]12CCC[C@@](C)(C(=O)O)[C@H]1CC[C@@]13C[C@@H](CC[C@H]12)[C@](C)(O)C3 |  | inactive | 
O=C1OC(CCO)c2cccc(O)c21 (centres undefined) |  | inactive | 

Structure (SMILES) | activity change, negative = cytotoxicity | outcome | Potency
C=C1C[C@]23C=CC(=O)[C@@](C)(CCCC(C)C(=O)N[C@@H](CO)C(=O)O)[C@@H]2C[C@@H]1CC3 (some centres undefined) |  | inactive | 
COc1cc2ccc(=O)oc2c(O)c1O[C@@H]1O[C@H](CO)[C@@H](O)[C@H](O)[C@H]1O |  | inactive [at 27.5 µM] | 
C/C(=C\[C@@H](C)CC/C=C/CC/C=C/C(=O)O)[C@@H](O)[C@H](C)C(=O)CCCC1CC(=O)NC(=O)C1 | 2.95% |  | 
CO[C@@H](C[C@@H](C)[C@@H](O)/C=C/C=C/CNC(=O)C(C)(C)[C@H](O)\C(C)=C/C=C\C=C\Cc1cnco1)[C@]1(O)[C@@H](C)C(=O)N(C)[C@@]12COC2=O | 9.8% |  | 
O=C1CC(c2ccc(O)cc2)Oc2cc(O)cc(O)c21 (centres undefined) | 1.54% |  | 
O=C1CC(c2ccc(O)cc2)Oc2cc(O)ccc21 (centres undefined) | -19.1% |  | 
CN1CC[C@@]23c4ccccc4N[C@@H]1[C@@]21CCN(C)[C@@H]3Nc2ccccc21 | 1.51% |  | 
C[C@@]12CCC[C@@](C)(C(=O)O)[C@H]1C[C@@H](O)[C@@]13C[C@@H](CC[C@@H]21)[C@](C)(O)C3 |  | inactive | 
O=Cc1ccc2n1C[C@]1(OC2)O[C@H](CO)[C@@H](O)[C@@H]1O |  | inactive | 
C=C[C@@]1(C)CC[C@@H]([C@H](C)C(C)=O)O1 | 2.65% |  | 
C/C=C(/CO)C(=O)O[C@@H]1[C@H](O)[C@@H](C(=O)OC)O[C@@H]2C[C@H]3OC(n4cnc5c(N)ncnc54)[C@H](OC)[C@H]3O[C@@]12O (some centres undefined) | -3.9% |  | 
C/C=C/[C@H]1[C@H]2C(=O)c3c(O)c(C)c(O)c(C)c3[C@]1(C(=O)O)C(=O)C=C2C | -2.25% |  | 
C[C@@]12C[C@@H](C[C@@H]3C(=O)O[C@@H](c4ccoc4)[C@H](OC(=O)c4ccccc4)[C@@H]31)OC2=O | 2.45% |  | 
C=C1CCC2C(C)(C(=O)O)CCC(CC/C(C)=C/C(=O)NC(CCC(N)=O)C(=O)O)[C@@]2(C)C1 (some centres undefined) |  | inactive | 
C=C1[C@@]2(C)CC3C4(C)CCC(O)C(C)(C)C4CCC3(C)[C@]1(C(=O)OC)C(=O)C(C)(O)C2=O (some centres undefined) | 3.25% |  | 
CC(C)=CCC[C@]1(C)[C@H]2CC(=O)[C@@]3(CO3)[C@@H]1C2 | 2.67% |  | 
CCCCCC(=O)N[C@@H](CC(C)C)C(=O)N[C@H](C=O)CCC(=O)O (Hexanoyl-Leu-Glu-aldehyde) | 3.64% |  | 
COc1ccc([C@@H]2c3cc4c(cc3C(=O)C(C)C2C)OCO4)cc1OC (some centres undefined) | -1.39% |  | 
CC1(C)CC[C@]2(CO)CC[C@]3(C)C(=CCC4[C@@]5(C)CC[C@H](O)C(C)(C)C5CC[C@]43C)C2C1 (some centres undefined) | 0.998% |  | 
